Experimental data from PubChem BioAssay AID1159580 (chemical genetic matrix, 2015).
Among all 5,500 compounds or so, about 2,000 (36%) were called active. About 18% were inconclusive and are not listed. No stated cut-off is given here; in the data, active means normalized growth mostly below about 0.91 (no sharp cut-off); inconclusive means no clear call, values can overlap the other calls; inactive means mostly above about 0.92. The list shows a part of the results.

Experiment: chemical genetic growth profiling, strain panel (AID 1159580);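 further: tested at 20 µM; growth read once vehicle control cultures reached saturation at 30 °C; 1 = growth at the plate median or of vehicle wells; lower values mean less growth of the strain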
Conditions: growth OD

Measured: normalized growth

COC1=CC(=O)C=C(OC)C1=O
inactive: S. cerevisiae deletion strains, locus YKL009W, strain mrt4, active compounds read low 0.956 | S. cerevisiae deletion strains, locus YKL068W, active compounds read low 0.972 | S. cerevisiae deletion strains, locus YKL085W, strain MDH1 (second series), active compounds read low 0.981 | S. cerevisiae deletion strains, locus YKL085W, strain MDH1, active compounds read low 0.981 | S. cerevisiae deletion strains, locus YKL160W, strain elf1, active compounds read low 0.971 | S. cerevisiae deletion strains, locus YKL190W, strain CNB1, active compounds read low 0.989 | S. cerevisiae deletion strains, locus YKR001C, strain vps1, active compounds read low 0.995 | S. cerevisiae deletion strains, locus YKR026C, strain gcn3, active compounds read low 0.995 | S. cerevisiae deletion strains, locus YKR091W, strain srl3, active compounds read low 1 | S. cerevisiae deletion strains, locus YLL001W, strain dnm1, active compounds read low 0.996 | S. cerevisiae deletion strains, locus YLL026W, active compounds read low 0.991 | S. cerevisiae deletion strains, locus YLL041C, strain sdh2, active compounds read low 1.01 | S. cerevisiae deletion strains, locus YLR027C, strain aat2, active compounds read low 0.997 | S. cerevisiae deletion strains, locus YLR039C, strain RIC1, active compounds read low 0.981 | S. cerevisiae deletion strains, locus YLR058C, strain SHM2, active compounds read low 0.988 | S. cerevisiae deletion strains, locus YLR102C, strain apc9, active compounds read low 0.982 | S. cerevisiae deletion strains, locus YLR113W, strain HOG1, active compounds read low 0.998 | S. cerevisiae deletion strains, locus YLR221C, strain rsa3, active compounds read low 1 | S. cerevisiae deletion strains, locus YLR258W, strain gsy2, active compounds read low 0.997 | S. cerevisiae deletion strains, locus YLR262C, strain YPT6 (second series), active compounds read low 0.946 | S. cerevisiae deletion strains, locus YLR262C, strain YPT6, active compounds read low 0.967 | S. cerevisiae deletion strains, locus YLR268W, strain sec22, active compounds read low 0.989 | S. cerevisiae deletion strains, locus YLR320W, strain mms22, active compounds read low 0.955 | S. cerevisiae deletion strains, locus YLR330W, strain CHS5, active compounds read low 0.997 | S. cerevisiae deletion strains, locus YLR342W, strain FKS1 (second series), active compounds read low 1.02 | S. cerevisiae deletion strains, locus YLR342W, strain FKS1, active compounds read low 0.976 | S. cerevisiae deletion strains, locus YLR357W, strain rsc2, active compounds read low 0.99 | S. cerevisiae deletion strains, locus YLR370C, strain arc18, active compounds read low 1.01 | S. cerevisiae deletion strains, locus YLR371W, strain rom2, active compounds read low 0.989 | S. cerevisiae deletion strains, locus YLR384C, strain iki3, active compounds read low 0.986 | S. cerevisiae deletion strains, locus YLR418C, strain cdc73, active compounds read low 0.999 | S. cerevisiae deletion strains, locus YML016C, strain PPZ1, active compounds read low 0.994 | S. cerevisiae deletion strains, locus YML032C, strain rad52, active compounds read low 0.973 | S. cerevisiae deletion strains, locus YML120C, strain ndi1, active compounds read low 1.01 | S. cerevisiae deletion strains, locus YML124C, strain tub3, active compounds read low 0.987 | S. cerevisiae deletion strains, locus YMR058W, strain fet3, active compounds read low 1.02 | S. cerevisiae deletion strains, locus YMR078C, strain ctf18, active compounds read low 0.999 | S. cerevisiae deletion strains, locus YMR125W, strain sto1, active compounds read low 1.02 | S. cerevisiae deletion strains, locus YMR129W, active compounds read low 0.999 | S. cerevisiae deletion strains, locus YMR205C, strain PFK2, active compounds read low 0.983 | S. cerevisiae deletion strains, locus YMR223W, strain ubp8, active compounds read low 0.993 | S. cerevisiae deletion strains, locus YMR231W, strain pep5, active compounds read low 1.01 | S. cerevisiae deletion strains, locus YMR307W, strain GAS1, active compounds read low 1.12 | S. cerevisiae deletion strains, locus YNL067W, strain RPL9B, active compounds read low 0.997 | S. cerevisiae deletion strains, locus YNL071W, strain lat1, active compounds read low 0.989 | S. cerevisiae deletion strains, locus YNL183C, strain NPR1, active compounds read low 0.95 | S. cerevisiae deletion strains, locus YNL209W, strain ssb2, active compounds read low 0.996 | S. cerevisiae deletion strains, locus YNL233W, strain BNI4, active compounds read low 1.02 | S. cerevisiae deletion strains, locus YNL248C, strain rpa49, active compounds read low 1.01 | S. cerevisiae deletion strains, locus YNL250W, strain rad50, active compounds read low 0.987 | S. cerevisiae deletion strains, locus YNL271C, strain bni1, active compounds read low 0.99 | S. cerevisiae deletion strains, locus YNL298W, strain CLA4, active compounds read low 0.999 | S. cerevisiae deletion strains, locus YNL307C, strain MCK1, active compounds read low 0.992 | S. cerevisiae deletion strains, locus YNL322C, strain KRE1 (second series), active compounds read low 0.996 | S. cerevisiae deletion strains, locus YNL322C, strain KRE1, active compounds read low 0.993 | S. cerevisiae deletion strains, locus YNR049C, strain mso1, active compounds read low 1 | S. cerevisiae deletion strains, locus YNR052C, strain pop2, active compounds read low 1.01 | S. cerevisiae deletion strains, locus YOL006C, strain TOP1, active compounds read low 1.17 | S. cerevisiae deletion strains, locus YOL012C, strain htz1 0.746 | S. cerevisiae deletion strains, locus YOL147C, strain pex11, active compounds read low 0.988 | S. cerevisiae deletion strains, locus YOR001W, strain rrp6, active compounds read low 1 | S. cerevisiae deletion strains, locus YOR061W, strain CKA2, active compounds read low 0.965 | S. cerevisiae deletion strains, locus YOR069W, strain VPS5, active compounds read low 0.991 | S. cerevisiae deletion strains, locus YOR070C, strain gyp1, active compounds read low 0.996 | S. cerevisiae deletion strains, locus YOR080W, strain dia2, active compounds read low 1.01 | S. cerevisiae deletion strains, locus YOR083W, strain WHI5, active compounds read low 0.927 | S. cerevisiae deletion strains, locus YOR106W, strain vam3, active compounds read low 0.97 | S. cerevisiae deletion strains, locus YOR136W, strain idh2, active compounds read low 0.972 | S. cerevisiae deletion strains, locus YOR144C, strain elg1, active compounds read low 0.994 | S. cerevisiae deletion strains, locus YOR184W, strain ser1, active compounds read low 0.982 | S. cerevisiae deletion strains, locus YOR231W, strain MKK1, active compounds read low 1.01 | S. cerevisiae deletion strains, locus YOR265W, strain rbl2, active compounds read low 0.994 | S. cerevisiae deletion strains, locus YOR270C, strain vph1, active compounds read low 0.94 | S. cerevisiae deletion strains, locus YOR290C, strain snf2, active compounds read low 0.991 | S. cerevisiae deletion strains, locus YOR316C, strain cot1, active compounds read low 0.986 | S. cerevisiae deletion strains, locus YPL051W, strain arl3, active compounds read low 0.998 | S. cerevisiae deletion strains, locus YPL055C, strain LGE1, active compounds read low 1.04 | S. cerevisiae deletion strains, locus YPL078C, strain atp4, active compounds read low 0.962 | S. cerevisiae deletion strains, locus YPL106C, strain sse1, active compounds read low 0.994 | S. cerevisiae deletion strains, locus YPL240C, strain hsp82, active compounds read low 0.991 | S. cerevisiae deletion strains, locus YPL241C, strain CIN2, active compounds read low 0.986 | S. cerevisiae deletion strains, locus YPL256C, strain CLN2, active compounds read low 1.01 | S. cerevisiae deletion strains, locus YPR119W, strain clb2, active compounds read low 0.981 | S. cerevisiae deletion strains, locus YPR141C, strain kar3, active compounds read low 0.983 | S. cerevisiae deletion strains, locus YPR163C, strain tif3, active compounds read low 1 | S. cerevisiae deletion strains, locus YPR167C, strain met16, active compounds read low 0.976 | S. cerevisiae deletion strains, strain wtn01, active compounds read low 0.981 | S. cerevisiae strains, strain wild type, active compounds read low 1
